Reference: PubChem BioAssay AID504834 (National Center for Advancing Translational Sciences (NCATS), 2011)
Out of some 320,000 compounds screened, about 22,000 (6.9%) were called active. Inconclusive results (about 27%) are left out. The sample holds actives, similar compounds and a random draw of the others, so the mix is not that of the screen. A number with no mark means an inactive call. Calls come from the whole dose curve; as a rule, active = well fitted inhibition curve with a large enough effect; inconclusive = small, poorly fitted or top-dose-only effect, or another doubt; inactive = no such curve, though single readings can be large or run the other way.

assay: Primary qHTS for delayed death inhibitors of the malarial parasite plastid, 96 hour incubation; conditions: P. falciparum luciferase reporter growth; series mostly up to 28.7 µM; activity change, negative = inhibition: at the top concentration
Description: The goal of this screen is to discover new antimalarial compounds that act by inhibiting the development of the apicoplast in the malarial parasite Plasmodium falciparum. The biochemical processes that make this organelle essential for erythrocytic stage parasites are not well understood. However, antibiotics such as azithromycin and tetracycline, which target the apicoplast translational machinery, have a potent antimalarial effect.
We have developed a cell-based assay that measures parasite growth based on the expression of an integrated copy of a firefly luciferase reporter. To detect small molecules that cause this "delayed death" phenotype, erythrocytes infected with the luciferase-expressing parasites were incubated with compounds for either one or two generations, corresponding to 48 and 96 hours, respectively. Compounds that inhibit parasite growth in the second generation, but not the first, should be enriched in antimalarials that target the apicoplast. Growth inhibition is detected by a decrease in luciferase activity.
Assay Provider: David Fidock and Eric Ekland, Columbia University
Keywords: NIH Roadmap, MLPCN, MLI, MLSMR, qHTS, NCGC, qHTS, malaria, luciferase, viability
Four microliters of infected erythrocytes (2% hematocrit, 0.05% parasitemia final concentration) in culture medium were dispensed and the plates incubated for 96 hours at 37 C in 5% CO2. Two microliters of luciferase detection reagent was added and luminescence was detected by a ViewLux (PerkinElmer) reader.
% is set by controls: 0 for no effect and ±100 for the full control effect; potency is the fitted concentration of half-maximal effect.

Row | Structure (SMILES) | activity change, negative = inhibition [%] | Potency
1 | CC(c1ccccn1)N(C)C(=O)c1ccc2nc(Cc3cccc(Cl)c3)oc2c1 (configuration not stated) | -1.98 | –
2 | Cn1c(=O)[nH]c(=O)c2c1nc(CN1CCN(c3ccccc3F)CC1)n2CCc1ccccc1 | -25.9 | –
3 | Cc1ccc(C)c(OCCC(=O)OCC(=O)N2CCN(c3ccccc3)CC2)c1 | -25.7 | –
4 | O=C(Nc1ccc(NC(=O)c2ccc3c(c2)OCO3)cc1)c1cccc(Cl)c1 | -12.7 | –
5 | Cc1ccc(NC(=O)C/C(N)=N/O)cc1Cl | -9.25 | –
6 | CC(C)(C)OC(=O)N1CCC(NC(=O)c2[nH]cnc2C(=O)N[C@@H](Cc2ccccc2)C(=O)OCc2ccccc2)CC1 | – | 1.47 µM (active)
7 | CCOC(=O)C1=C(C)NC2=C(C(=O)CC(C)(C)C2)C1c1ccsc1 (configuration not stated) | – | 7.38 µM (active)
8 | Cc1ccc(S(=O)(=O)N2CCN(C)CC2)cc1C(=O)NC1CCCCC1 | -14.8 | –
9 | CCN(CC(=O)Nc1c(F)cccc1F)C(=O)C1CCC1 | 12.3 | –
10 | CCOCc1nnc(NC(=O)CCS(=O)(=O)Cc2ccccc2)s1 | 8.85 | –
11 | CCS(=O)(=O)NCCc1ccc(OC)c(OC)c1 | 7.66 | –
12 | CC(NC(=O)c1ccccc1F)c1cccc2ccccc12 (configuration not stated) | 43 | –
13 | Cc1ccc(OCCOCCOc2ccc(Br)cc2/C=N\NC(=O)c2ccncc2)cc1 | – | 5.22 µM (active)
14 | Cc1coc2c1c(C)cc1oc(=O)c(CC(=O)NCC(=O)N[C@H](C(=O)O)C(C)C)c(C)c12 | -0.522 | –
15 | O=C(CN1C(=O)S/C(=C\c2ccccc2Cl)C1=O)NC1C=CS(=O)(=O)C1 (configuration not stated) | 3.43 | –
16 | O=C(NCCc1ccc(F)cc1)c1ccc2nccnc2c1 | 351 | –
17 | C/C(=N\NC(N)=S)c1cccnc1 | 22.1 | –
18 | COc1ccc(CNC(=O)CN2C(=O)NC3(CCCc4sccc43)C2=O)cc1 (configuration not stated) | -17.9 | –
19 | COc1ccccc1CNS(=O)(=O)CC12CCC(CC1=O)C2(C)C (configuration not stated) | -8.22 | –
20 | COc1ccc(N2CCN(C(=O)CSc3ncnc4c3cnn4-c3ccc(OC)cc3)CC2)cc1 | -5.18 | –
21 | COc1ccc(C(C(=O)NC2CCCCC2)N(C(=O)CCl)c2ccccc2Cl)cc1 (configuration not stated) | – | 0.294 µM (active)
22 | COc1cccc(N2C(=O)CN(Cc3ccccc3)C2=S)c1 | – | 1.31 µM (active)
23 | CC[C@]1(O)C[C@@H]2CN(CCc3c([nH]c4ccccc34)[C@@](C(=O)OC)(c3cc4c(cc3OC)N(C)[C@H]3[C@@](O)(C(=O)OC)[C@H](OC(C)=O)[C@]5(CC)C=CCN6CC[C@]43[C@@H]65)C2)C1 | – | 0.147 µM (active)
24 | O=S(=O)(Oc1ccccc1C(=S)N1CCOCC1)c1ccc(Cl)cc1 | -6.25 | –
25 | COc1ccccc1C(=O)NC(CCSC)C(=O)N1CCN(C(C)=O)CC1 (configuration not stated) | 31.3 | –
26 | CCC1CCCCN1C(=S)Nc1ccc(S(=O)(=O)Nc2ncccn2)cc1 (configuration not stated) | – | 10.4 µM (active)

Row | Structure (SMILES) | activity change, negative = inhibition [%] | Potency
27 | Nc1nnn(CC(=O)N/N=C/c2ccccc2)n1 | 5.79 | –
28 | COc1ccc(CCNS(=O)(=O)c2ccc(F)cc2)cc1OC | 4.43 | –
29 | CCCCCc1c(C)nc(N2CCN(Cc3ccc4c(c3)OCO4)CC2)[nH]c1=O | -3.03 | –
30 | O=C(CC1SC(N2CCCC2)=NC1=O)Nc1ccc(C(=O)NCCc2ccc(F)cc2)cc1 (configuration not stated) | – | 10.4 µM (active)
31 | COc1ccc(CNC(=O)C(C)NCc2ccccc2Cl)cc1 (configuration not stated) | 3.38 | –
32 | CCC(=O)N1c2ccc(S(=O)(=O)NCc3ccco3)cc2CC1C (configuration not stated) | 100 | –
33 | CC1=CCC2C(=O)N(c3cccc(C(=O)NC(C)c4ccccc4)c3)C(=O)C2C1 (configuration not stated) | -2.07 | –
34 | O=C(CNC(=O)c1ccccc1)Oc1ccc([N+](=O)[O-])cc1 | 1.08 | –
35 | COC(=O)CC1=NN(c2nc(C)cc(C)n2)C(=O)C1 | -5.91 | –
36 | Cc1c(C=O)c2ccccc2n1CCOc1ccccc1 | 13.8 | –
37 | Cc1nc2ccccc2n1CC(O)c1ccccc1 (configuration not stated) | 2.16 | –
38 | COc1cccc(-c2ccc3c(c2)S(=O)(=O)c2cccc(C(=O)O)c2C3=O)c1OC | 8.29 | –
39 | CCCn1c(=O)c(C(=O)Nc2cc(C)ccn2)c(O)c2ccccc21 | -14.4 | –
40 | COCCN1C(=O)C(=O)/C(=C(/O)c2ccc(S(=O)(=O)N3CCOCC3)cc2)C1c1ccc(O)c(OC)c1 (configuration not stated) | 30 | –
41 | O=[N+]([O-])c1ccc(N2CCN(c3ccc(F)cc3)CC2)cn1 | -10.5 | –
42 | Cc1ccc(F)c(NC(=O)CCOc2ccccc2C)c1 | 38.1 | –
43 | CSc1nc2ccccc2c(=O)n1Cc1ccc(F)cc1 | -1.4 | –
44 | CCOc1ccc(NC(=O)CCS(=O)(=O)c2ccc3c(c2)CCCN3C(=O)CC)cc1 | – | 9.28 µM (active)
45 | Cc1ccc(S(=O)(=O)N(C)c2ccc(OCC(=O)OCC(=O)N(CC#N)c3ccccc3)cc2)cc1 | 1.77 | –
46 | CCCC(C)NC(=O)C1CCN(C(=O)C2CC(=O)N(c3ccc(C)cc3)C2)CC1 (configuration not stated) | 332 | –
47 | Cn1c(=O)c2c(nc(N3CCCCCC3)n2CC(=O)c2ccc(Br)cc2)n(C)c1=O | 23.4 | –
48 | CCCN(CCC)S(=O)(=O)c1ccc(C(=O)NNC(=O)c2cc(OC)c(OC)c(OC)c2)cc1 | -3.24 | –
49 | COc1cc(C2C(C#N)=C(C)NC3=C2C(=O)CC(C)(C)C3)ccc1O (configuration not stated) | -20.7 | –
50 | Cc1ccc(N2C(=O)NC(=O)C(CCc3ccncc3)(Cc3cccc(Cl)c3Cl)C2=O)cc1 (configuration not stated) | – | 11.7 µM (active)
51 | O=C(NC(=O)c1ccccc1)NC(=O)c1ccccc1 | -27.2 | –
52 | O=C(O)CC(c1ccccc1F)N1Cc2ccccc2C1=O (configuration not stated) | 18.9 | –
